The target of experiment [1] is Mitogen-activated protein kinase 3 (Homo sapiens) (UniProt P27361). The conditions noted are these: at 1 µM.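 Note: values are mean percent inhibition of MAPK3.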
The target of experiment [2] is SRSF protein kinase 3 (Homo sapiens) (UniProt Q9UPE1). The following applies: at 0.1 µM.
Experiment [3] shares this target. The following applies: at 1 µM.
Experiment [4] concerns the target Mitogen-activated protein kinase 14 (Homo sapiens) (UniProt Q16539). The following applies: at 0.1 µM.
Experiment [5] has the same target. The following applies: at 1 µM.
The target of experiment [6] is Mitogen-activated protein kinase 11 (Homo sapiens) (UniProt Q15759). The following applies: at 0.1 µM.
Sequence of Mitogen-activated protein kinase 11 (Homo sapiens) (Q15759 whole entry): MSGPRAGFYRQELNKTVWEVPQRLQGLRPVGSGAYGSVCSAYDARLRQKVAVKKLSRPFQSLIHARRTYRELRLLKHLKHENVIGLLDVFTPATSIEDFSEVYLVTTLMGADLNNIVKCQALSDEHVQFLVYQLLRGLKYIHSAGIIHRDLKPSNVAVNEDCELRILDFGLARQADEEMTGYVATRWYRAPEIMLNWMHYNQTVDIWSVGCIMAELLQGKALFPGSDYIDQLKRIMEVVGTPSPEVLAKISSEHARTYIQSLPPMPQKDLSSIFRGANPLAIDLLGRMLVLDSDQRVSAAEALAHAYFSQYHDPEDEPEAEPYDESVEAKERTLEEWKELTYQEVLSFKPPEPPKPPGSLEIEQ
Experiment [7] has the same target. The conditions noted are these: at 1 µM.
For experiment [8], the target named is T1, Mitogen-activated protein kinase 13 (Homo sapiens) (UniProt O15264).
T1 sequence (whole entry): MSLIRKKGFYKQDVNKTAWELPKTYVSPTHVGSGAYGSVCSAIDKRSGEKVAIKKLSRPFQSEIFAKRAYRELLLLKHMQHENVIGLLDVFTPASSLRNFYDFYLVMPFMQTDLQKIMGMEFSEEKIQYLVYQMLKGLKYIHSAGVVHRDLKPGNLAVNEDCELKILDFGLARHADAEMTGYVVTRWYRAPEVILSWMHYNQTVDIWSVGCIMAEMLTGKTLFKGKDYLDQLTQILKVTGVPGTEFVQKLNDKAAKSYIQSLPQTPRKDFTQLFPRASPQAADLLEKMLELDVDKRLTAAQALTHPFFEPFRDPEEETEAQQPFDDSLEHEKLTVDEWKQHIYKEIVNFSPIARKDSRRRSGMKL
The conditions noted are these: at 0.1 µM.

In experiment [9] the target is T1, Mitogen-activated protein kinase 13 (Homo sapiens). The conditions noted are these: at 1 µM.
Experiment [10] deals with T2, Mitogen-activated protein kinase 12 (Homo sapiens) (UniProt P53778).
T2 sequence (whole entry): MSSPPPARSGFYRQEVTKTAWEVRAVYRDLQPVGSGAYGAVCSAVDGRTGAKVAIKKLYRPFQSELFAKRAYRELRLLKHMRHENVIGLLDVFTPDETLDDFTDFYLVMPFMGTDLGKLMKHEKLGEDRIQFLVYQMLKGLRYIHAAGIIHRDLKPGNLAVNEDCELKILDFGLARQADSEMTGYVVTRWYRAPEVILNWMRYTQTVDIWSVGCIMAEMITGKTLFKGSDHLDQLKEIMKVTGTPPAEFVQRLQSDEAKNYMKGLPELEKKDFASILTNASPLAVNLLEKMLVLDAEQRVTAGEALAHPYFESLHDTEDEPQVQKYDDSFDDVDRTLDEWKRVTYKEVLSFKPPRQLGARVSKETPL
The conditions noted are these: at 0.1 µM.

Experiment [11] deals with T2, Mitogen-activated protein kinase 12 (Homo sapiens). The conditions noted are these: at 1 µM.
The target of experiment [12] is SRSF protein kinase 1 (Homo sapiens) (UniProt Q96SB4). The conditions noted are these: at 0.1 µM.
Sequence of SRSF protein kinase 1 (Homo sapiens) (Q96SB4 whole entry): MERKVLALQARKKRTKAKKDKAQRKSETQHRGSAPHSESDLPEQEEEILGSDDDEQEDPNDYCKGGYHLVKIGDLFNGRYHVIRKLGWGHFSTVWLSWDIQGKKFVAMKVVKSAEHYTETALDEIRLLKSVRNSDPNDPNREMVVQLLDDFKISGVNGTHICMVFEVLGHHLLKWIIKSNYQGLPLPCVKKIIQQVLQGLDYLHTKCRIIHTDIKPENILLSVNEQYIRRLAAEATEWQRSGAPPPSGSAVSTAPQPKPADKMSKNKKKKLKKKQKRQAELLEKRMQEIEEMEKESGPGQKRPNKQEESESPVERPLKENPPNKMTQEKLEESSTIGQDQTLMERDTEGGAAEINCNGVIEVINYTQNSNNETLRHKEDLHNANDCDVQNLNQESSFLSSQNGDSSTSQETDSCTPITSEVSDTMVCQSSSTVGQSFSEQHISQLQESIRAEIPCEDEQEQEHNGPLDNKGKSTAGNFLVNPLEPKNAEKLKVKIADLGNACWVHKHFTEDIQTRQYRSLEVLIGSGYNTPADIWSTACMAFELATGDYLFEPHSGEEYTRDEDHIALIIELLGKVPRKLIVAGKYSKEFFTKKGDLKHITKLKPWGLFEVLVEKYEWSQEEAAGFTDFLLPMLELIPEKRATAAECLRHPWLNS
Experiment [13] has the same target. The conditions noted are these: at 1 µM.
Experiment [14] deals with Phosphatidylinositol 4,5-bisphosphate 3-kinase catalytic subunit alpha isoform (Homo sapiens) (UniProt P42336). The conditions noted are these: at 0.1 µM.
Sequence of Phosphatidylinositol 4,5-bisphosphate 3-kinase catalytic subunit alpha isoform (Homo sapiens) (P42336 whole entry, canonical isoform): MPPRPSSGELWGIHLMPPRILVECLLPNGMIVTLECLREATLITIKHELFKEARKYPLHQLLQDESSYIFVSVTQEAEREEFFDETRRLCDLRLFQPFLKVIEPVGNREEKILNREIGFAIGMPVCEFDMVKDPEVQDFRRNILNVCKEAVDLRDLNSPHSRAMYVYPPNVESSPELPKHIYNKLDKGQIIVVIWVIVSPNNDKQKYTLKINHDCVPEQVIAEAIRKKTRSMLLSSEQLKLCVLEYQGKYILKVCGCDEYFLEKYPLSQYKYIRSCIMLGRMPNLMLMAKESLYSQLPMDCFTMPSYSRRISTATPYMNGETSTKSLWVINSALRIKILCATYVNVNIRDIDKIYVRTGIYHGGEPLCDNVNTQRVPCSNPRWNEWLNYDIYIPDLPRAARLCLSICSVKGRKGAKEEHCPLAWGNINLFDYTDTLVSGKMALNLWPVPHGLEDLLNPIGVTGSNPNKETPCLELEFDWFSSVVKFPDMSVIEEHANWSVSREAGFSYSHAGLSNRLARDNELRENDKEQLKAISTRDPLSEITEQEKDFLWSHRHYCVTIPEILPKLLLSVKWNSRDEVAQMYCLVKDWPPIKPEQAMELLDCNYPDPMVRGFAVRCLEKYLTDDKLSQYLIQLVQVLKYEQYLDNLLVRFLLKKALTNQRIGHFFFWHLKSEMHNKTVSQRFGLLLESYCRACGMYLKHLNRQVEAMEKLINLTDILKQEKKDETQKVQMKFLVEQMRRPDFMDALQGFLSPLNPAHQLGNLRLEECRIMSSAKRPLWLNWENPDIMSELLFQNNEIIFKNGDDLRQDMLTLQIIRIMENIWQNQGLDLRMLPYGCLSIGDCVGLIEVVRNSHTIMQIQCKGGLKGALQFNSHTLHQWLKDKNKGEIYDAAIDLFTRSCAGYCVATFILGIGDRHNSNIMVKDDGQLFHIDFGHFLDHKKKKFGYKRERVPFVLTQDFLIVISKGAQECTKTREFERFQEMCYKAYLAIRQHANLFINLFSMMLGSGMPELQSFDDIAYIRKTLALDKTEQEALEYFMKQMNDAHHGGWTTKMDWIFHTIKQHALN
Experiment [15] shares this target. The conditions noted are these: at 1 µM.
The target of experiment [16] is T3, Phosphatidylinositol 4,5-bisphosphate 3-kinase catalytic subunit delta isoform (Homo sapiens) (UniProt O00329).
T3 sequence (whole entry): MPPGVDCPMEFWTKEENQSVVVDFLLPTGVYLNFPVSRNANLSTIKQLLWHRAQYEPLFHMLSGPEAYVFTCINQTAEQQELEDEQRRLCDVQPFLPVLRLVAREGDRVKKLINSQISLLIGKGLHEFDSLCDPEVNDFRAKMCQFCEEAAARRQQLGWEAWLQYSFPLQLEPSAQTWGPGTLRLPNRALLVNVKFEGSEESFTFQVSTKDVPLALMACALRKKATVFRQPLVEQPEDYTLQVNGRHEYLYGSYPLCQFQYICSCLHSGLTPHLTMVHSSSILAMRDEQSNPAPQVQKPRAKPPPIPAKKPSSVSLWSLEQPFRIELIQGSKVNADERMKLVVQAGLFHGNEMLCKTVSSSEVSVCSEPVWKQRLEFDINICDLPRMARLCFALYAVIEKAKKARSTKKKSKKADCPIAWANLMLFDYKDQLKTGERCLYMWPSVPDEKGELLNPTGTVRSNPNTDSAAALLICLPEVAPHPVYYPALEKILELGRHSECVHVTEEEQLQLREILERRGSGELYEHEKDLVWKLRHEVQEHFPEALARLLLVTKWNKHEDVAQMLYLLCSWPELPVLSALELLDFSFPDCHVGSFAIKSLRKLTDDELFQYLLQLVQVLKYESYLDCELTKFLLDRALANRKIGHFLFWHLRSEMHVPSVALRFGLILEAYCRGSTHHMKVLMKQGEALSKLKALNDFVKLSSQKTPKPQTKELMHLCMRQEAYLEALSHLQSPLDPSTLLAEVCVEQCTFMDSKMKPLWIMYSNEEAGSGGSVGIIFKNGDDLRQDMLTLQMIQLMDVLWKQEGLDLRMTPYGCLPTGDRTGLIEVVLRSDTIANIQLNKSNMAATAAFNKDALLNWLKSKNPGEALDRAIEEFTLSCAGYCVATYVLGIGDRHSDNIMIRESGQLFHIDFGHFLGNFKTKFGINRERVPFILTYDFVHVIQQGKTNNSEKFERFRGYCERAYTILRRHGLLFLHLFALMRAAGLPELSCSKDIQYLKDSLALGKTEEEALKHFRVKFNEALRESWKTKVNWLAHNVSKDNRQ
The conditions noted are these: at 0.1 µM.

In experiment [17] the target is T3, Phosphatidylinositol 4,5-bisphosphate 3-kinase catalytic subunit delta isoform (Homo sapiens). The following applies: at 1 µM.
The target in experiment [18] is Phosphatidylinositol 4-kinase beta (Homo sapiens) (UniProt Q9UBF8). The following applies: at 0.1 µM.
Sequence of Phosphatidylinositol 4-kinase beta (Homo sapiens) (Q9UBF8 2-816 limits assumed): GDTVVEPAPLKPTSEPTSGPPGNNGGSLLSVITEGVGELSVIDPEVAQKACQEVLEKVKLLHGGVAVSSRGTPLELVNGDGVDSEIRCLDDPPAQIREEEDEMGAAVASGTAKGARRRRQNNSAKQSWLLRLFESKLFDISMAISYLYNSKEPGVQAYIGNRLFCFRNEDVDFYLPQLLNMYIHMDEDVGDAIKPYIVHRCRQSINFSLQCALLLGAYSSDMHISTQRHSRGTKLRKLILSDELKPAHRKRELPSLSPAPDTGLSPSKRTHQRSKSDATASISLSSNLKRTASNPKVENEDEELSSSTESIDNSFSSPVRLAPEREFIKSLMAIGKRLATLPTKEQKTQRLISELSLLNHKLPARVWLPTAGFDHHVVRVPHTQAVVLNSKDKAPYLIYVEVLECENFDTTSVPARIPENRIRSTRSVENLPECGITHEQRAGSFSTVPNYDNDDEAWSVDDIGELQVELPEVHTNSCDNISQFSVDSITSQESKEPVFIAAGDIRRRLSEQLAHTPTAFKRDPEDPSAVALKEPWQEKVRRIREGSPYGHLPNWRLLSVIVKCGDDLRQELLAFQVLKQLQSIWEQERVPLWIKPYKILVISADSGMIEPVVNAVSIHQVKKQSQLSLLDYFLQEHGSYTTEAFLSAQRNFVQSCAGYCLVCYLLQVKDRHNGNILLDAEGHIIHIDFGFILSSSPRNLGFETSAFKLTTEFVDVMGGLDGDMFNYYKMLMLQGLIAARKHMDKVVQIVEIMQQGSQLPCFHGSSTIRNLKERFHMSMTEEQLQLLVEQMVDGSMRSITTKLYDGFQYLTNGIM
The target is the same in experiment [19]. The following applies: at 1 µM.
Experiment [20] addresses Sphingosine kinase 1 (Homo sapiens) (UniProt Q9NYA1). The conditions noted are these: at 0.1 µM.

Structures are written as SMILES.

Sequence of SRSF protein kinase 3 (Homo sapiens) (Q9UPE1 whole entry): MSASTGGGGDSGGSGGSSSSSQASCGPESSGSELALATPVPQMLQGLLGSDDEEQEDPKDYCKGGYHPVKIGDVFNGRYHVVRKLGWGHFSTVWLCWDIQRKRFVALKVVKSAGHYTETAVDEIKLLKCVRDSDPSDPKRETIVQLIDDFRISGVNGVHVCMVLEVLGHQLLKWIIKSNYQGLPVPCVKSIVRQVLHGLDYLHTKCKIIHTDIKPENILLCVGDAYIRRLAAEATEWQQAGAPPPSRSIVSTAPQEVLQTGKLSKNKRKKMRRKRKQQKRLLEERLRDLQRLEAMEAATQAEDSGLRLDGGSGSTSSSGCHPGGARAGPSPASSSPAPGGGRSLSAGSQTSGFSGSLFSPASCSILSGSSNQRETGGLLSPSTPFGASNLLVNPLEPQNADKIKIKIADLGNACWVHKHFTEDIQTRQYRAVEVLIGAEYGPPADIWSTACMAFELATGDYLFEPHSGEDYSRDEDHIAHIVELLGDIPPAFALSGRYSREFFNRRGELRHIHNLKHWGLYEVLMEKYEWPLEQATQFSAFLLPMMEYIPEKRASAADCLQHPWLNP
Sequence of Mitogen-activated protein kinase 14 (Homo sapiens) (Q16539 whole entry): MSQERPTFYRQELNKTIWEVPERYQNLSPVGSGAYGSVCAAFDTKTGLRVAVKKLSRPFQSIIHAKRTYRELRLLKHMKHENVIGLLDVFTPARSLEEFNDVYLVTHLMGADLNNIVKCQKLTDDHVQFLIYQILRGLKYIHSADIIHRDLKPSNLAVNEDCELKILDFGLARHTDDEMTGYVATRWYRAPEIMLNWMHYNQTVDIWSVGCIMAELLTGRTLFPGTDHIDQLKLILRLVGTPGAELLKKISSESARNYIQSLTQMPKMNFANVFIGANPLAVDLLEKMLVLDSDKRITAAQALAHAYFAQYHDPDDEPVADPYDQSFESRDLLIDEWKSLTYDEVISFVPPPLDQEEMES
Sequence of Sphingosine kinase 1 (Homo sapiens) (Q9NYA1 whole entry): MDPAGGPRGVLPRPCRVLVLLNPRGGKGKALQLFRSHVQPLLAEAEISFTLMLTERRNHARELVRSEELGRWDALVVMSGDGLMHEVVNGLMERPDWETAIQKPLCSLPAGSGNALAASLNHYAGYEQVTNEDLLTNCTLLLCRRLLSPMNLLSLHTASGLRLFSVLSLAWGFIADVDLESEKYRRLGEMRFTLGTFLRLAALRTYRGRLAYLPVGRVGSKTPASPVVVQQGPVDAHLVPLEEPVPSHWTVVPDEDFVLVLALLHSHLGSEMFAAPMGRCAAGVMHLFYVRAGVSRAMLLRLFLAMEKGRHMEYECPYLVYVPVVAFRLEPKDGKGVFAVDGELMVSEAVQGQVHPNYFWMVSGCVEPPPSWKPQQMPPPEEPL
Sequence of Mitogen-activated protein kinase 3 (Homo sapiens) (P27361 whole entry): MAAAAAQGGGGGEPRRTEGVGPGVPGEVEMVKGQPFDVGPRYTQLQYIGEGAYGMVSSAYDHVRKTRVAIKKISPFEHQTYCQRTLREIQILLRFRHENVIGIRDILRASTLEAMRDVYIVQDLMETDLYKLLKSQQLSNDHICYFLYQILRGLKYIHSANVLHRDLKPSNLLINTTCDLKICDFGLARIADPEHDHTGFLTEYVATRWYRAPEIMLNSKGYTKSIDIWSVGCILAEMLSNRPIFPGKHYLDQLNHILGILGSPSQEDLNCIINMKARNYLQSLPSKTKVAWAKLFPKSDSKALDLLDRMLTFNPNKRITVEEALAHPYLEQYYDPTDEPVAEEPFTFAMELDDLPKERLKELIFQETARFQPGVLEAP

For the compound `CCn1c(-c2nonc2N)nc2c(N3CCCC3)nccc21`, the inhibition in experiment [1] is 1.82%; in [2] it was 0.04%; in [3], -1.21%; in experiment [4] it was 1.24%; in experiment [5], -3.47%; in [6] it was 0.58%. The inhibition in [7] is 2.54%; in experiment [8], -0.53%; in experiment [9], -1.01%; in experiment [10] it was 0.01%; in [11], -1.61%; in experiment [12] it was 0.36%. The inhibition in experiment [13] was 0.58%; in experiment [14] it was -1.75%; in [15] it was -0.26%; in [16], 0.19%; in experiment [17], 0.29%; in experiment [18], -6.46%. For the same compound, the inhibition is -2.5% in experiment [19] and 2.26% in experiment [20].
With `O=C1NC(=O)C(N2CCc3ccccc32)=C1c1ccc(Cl)cc1`, the inhibition in experiment [1] was 2.62%; in experiment [2], 1.04%; in experiment [3], -0.52%; in experiment [4], 3.97%; in experiment [5], 8.43%; in experiment [6], 5.07%. The inhibition was 4.84% in experiment [7]; 1.06% in [8]; 5.95% in experiment [9]; 3.98% in experiment [10]; 3.35% in [11]; -1.77% in experiment [12]. Further, the inhibition in [13] is -3.78%; in [14], 4.21%; in experiment [15] it was 6.29%; in experiment [16], 3.6%; in experiment [17], 5.56%; in experiment [18], -1.76%. For the same compound, the inhibition in [19] is -1.34%.
Turning to `COC(=O)Nc1nc2cc(Oc3cccc(NC(=O)Nc4cc(C(F)(F)F)ccc4F)c3)ccc2[nH]1`, the inhibition in [1] was 0.49%; in experiment [2], -1.97%; in experiment [3], -3.98%; in experiment [4], 2.37%; in experiment [5], 5.26%; in [6] it was 1.03%. In addition, the inhibition is 1.94% in experiment [7]; -4.01% in experiment [8]; -0.11% in experiment [9]; 0.33% in [10]; -0.42% in experiment [11]; -0.98% in experiment [12]. Further, the inhibition in [13] is -3.74%; in experiment [14], -3.27%; in experiment [15] it was -1.03%; in experiment [16] it was 0.19%; in [17], 0.17%; in [18], 1.18%. The inhibition is 0.44% in experiment [19] and -0.62% in experiment [20].
For `COc1cc(C)c(NC(=O)CN(C)C)cc1Nc1nc(Nc2cccc(F)c2C(N)=O)c2cc[nH]c2n1`, the inhibition in experiment [1] turned out to be 0.63%; in experiment [2] it was 2.12%; in [3], 7.69%; in experiment [4], 1.35%; in [5] it was 5.59%; in experiment [6] it was 3.27%. Besides, the inhibition is 3.23% in [7]; -0.43% in experiment [8]; 1.87% in [9]; 0.52% in [10]; 1.38% in [11]; -2.61% in [12]. Besides, the inhibition was -3.29% in experiment [13]; 0.75% in experiment [14]; 0.03% in experiment [15]; 0.12% in experiment [16]; 2.2% in [17]; 5.07% in [18]. The inhibition in experiment [19] is 1.45%.
`Fc1cccc(COc2ccc(Nc3ncnc4sc(-c5cccs5)cc34)cc2Cl)c1`: the inhibition in experiment [1] was 1.8%; in experiment [2], 0.46%; in experiment [3] it was 0.83%; in [4], 0.93%; in [5], 1.59%; in [6] it was -0.98%. The inhibition in experiment [7] is -0.33%; in experiment [8], 1.26%; in experiment [9], 0.64%; in [10] it was 0.6%; in [11] it was 0.86%; in experiment [12], 0.18%. For the same compound, the inhibition in experiment [13] is -1.11%; in experiment [14], 0.9%; in experiment [15], 4.07%; in experiment [16], -0.78%; in experiment [17] it was 2.29%; in [18], 0.44%. The inhibition in experiment [19] is -0.43%; in experiment [20], -1.15%.
`O=C1Nc2ccc(C(=O)c3ccco3)cc2C1=Cc1cc(Cl)c(O)c(Cl)c1`: the inhibition in experiment [1] is 3.14%; in [2] it was -3.06%; in [3], 0.75%; in experiment [4], 2.28%; in experiment [5], 6.71%; in [6] it was 1.71%. Further, the inhibition is 3.75% in experiment [7]; 0.88% in experiment [8]; 2.9% in experiment [9]; 0.31% in experiment [10]; 5.17% in experiment [11]; -1.28% in [12]. Moreover, the inhibition in [13] worked out at 1.6%; in experiment [14], 21.6%; in experiment [15] it was 69.1%; in experiment [16], 8.04%; in [17], 24.9%; in experiment [18] it was 37.4%. For the same compound, the inhibition in experiment [19] came out at 80.7%; in [20], 7.33%.

As usually defined, the inhibition is the relative decrease from the control value, in per cent.

These data come from ChEMBL document CHEMBL1961873, “Compounds: GSK PKIS; Assays: Nanosyn kinase panel” (2012).
